Results published in PMC4336329 (PLoS ONE, 2015).
The campaign covered roughly 310,000 compounds. About 14,000 (4.5%) showed an effect of 50% or more. The effect is printed as a negative number. The entries come from a sample that favours strong results as a whole.

Target: human ether-à-go-go-related gene (hERG) potassium channel (human, UniProt Q12809)
Assay: primary screen, population patch clamp on CHO cells stably expressing hERG; higher = less effect of the substance
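Also: peak tail current of the secondary pulse compared with the same well before compound.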

Chain of human ether-à-go-go-related gene (hERG) potassium channel (Q12809 whole entry, looked up): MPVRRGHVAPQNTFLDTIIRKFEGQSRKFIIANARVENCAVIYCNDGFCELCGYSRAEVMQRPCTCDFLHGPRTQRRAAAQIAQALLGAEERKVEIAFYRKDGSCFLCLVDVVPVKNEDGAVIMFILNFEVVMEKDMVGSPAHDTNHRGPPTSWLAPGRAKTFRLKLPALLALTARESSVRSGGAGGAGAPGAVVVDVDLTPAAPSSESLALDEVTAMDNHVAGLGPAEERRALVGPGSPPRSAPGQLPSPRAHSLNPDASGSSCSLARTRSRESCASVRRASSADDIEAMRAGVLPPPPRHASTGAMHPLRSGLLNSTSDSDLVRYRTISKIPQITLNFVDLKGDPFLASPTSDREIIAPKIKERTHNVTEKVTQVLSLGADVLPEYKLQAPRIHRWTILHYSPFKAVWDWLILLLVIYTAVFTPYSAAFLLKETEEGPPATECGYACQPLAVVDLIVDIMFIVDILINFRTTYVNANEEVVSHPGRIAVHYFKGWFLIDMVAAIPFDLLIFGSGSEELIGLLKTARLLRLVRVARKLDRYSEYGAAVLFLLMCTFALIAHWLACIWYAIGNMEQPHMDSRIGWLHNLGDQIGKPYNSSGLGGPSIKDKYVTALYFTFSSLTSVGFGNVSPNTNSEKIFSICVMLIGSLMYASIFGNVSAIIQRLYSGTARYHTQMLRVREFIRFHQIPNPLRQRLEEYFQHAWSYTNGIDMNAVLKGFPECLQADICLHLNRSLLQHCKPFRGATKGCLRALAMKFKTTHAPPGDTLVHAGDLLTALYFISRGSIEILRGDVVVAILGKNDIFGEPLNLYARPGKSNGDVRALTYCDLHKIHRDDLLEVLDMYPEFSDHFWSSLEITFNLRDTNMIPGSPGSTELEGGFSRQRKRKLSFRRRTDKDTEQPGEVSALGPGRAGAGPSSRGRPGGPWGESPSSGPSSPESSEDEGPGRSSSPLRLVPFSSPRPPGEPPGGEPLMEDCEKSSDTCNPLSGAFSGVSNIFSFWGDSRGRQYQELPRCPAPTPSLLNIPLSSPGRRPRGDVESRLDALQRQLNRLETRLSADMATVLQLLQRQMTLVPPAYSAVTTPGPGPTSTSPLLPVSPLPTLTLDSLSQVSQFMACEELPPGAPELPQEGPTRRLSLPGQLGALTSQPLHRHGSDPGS

Compound	hERG current change (%, negative = inhibition) at 10uM [%]
C/C(CC(=O)Nc1cccc2c1CCCC2)=N\NC(=O)c1cccc2ccccc12	-7.31
O=C(NC(=S)NNS(=O)(=O)c1ccc(Cl)cc1)c1cccnc1	18.6
c1ccc(NC2=NCCN2CCCC2CCCCC2)cc1	-47.6
CCn1c(COc2ccc(=O)n(-c3ccccc3)n2)nnc1SCc1cccc(OC)c1	-39.1
CC(C)OCCCn1c(=O)c2ccccc2n2c(CCC(=O)NC3CCN(Cc4ccccc4)CC3)nnc12	-51.4
O=C(Nc1cccc2ncccc12)c1ccccc1Cl	18.6
Cc1ccccc1C(=O)N/N=C/c1ccccn1	5.6
COc1ccc(S(=O)(=O)N2CCN(c3cc(-c4ccccc4)nc4ncnn34)CC2)cc1	-53.3
Cc1ccc(C2C(N)C(=O)N2c2ccc(C)cc2)cc1 (stereo not drawn)	-5.54
Cc1ccn2c(=O)nc(SCC(=O)N3CCC(C)CC3)nc2c1	-18.4
COc1ccc(CN2CCNC(=O)C2CC(=O)NCCN2CCCCC2=O)c(F)c1 (stereo not drawn)	19.1
COC(=O)c1ccc(NC2=C(Cl)C(=O)OC2OC(=O)c2ccccc2)cc1 (stereo not drawn)	-22.5
COc1ccc(N2CCN(C(=O)c3ccc(CS(=O)(=O)c4ccc(OC)cc4)o3)CC2)cc1	-64.7
Cc1cc(NC(=O)C(=O)NCCN2CCN(S(C)(=O)=O)CC2)ccc1Br	-21.3
C=CCNC(=O)C12CC3(C)CC(C)(CC(C)(C3)C1)C2	-11.8
CC1CC(C)CN(C(=O)c2ccc3nc[nH]c3c2)C1 (stereo not drawn)	4.05
O=C(Cn1cnc2ccccc2c1=O)NC1CCCc2ccccc21 (stereo not drawn)	6.08
Cc1ccc(-c2cc(-c3ccccc3Cl)c(C#N)c(N)n2)o1	3.05
CCCCCCCCS(=O)C1CS(=O)(=O)CC1O (stereo not drawn)	5.75

Compound	hERG current change (%, negative = inhibition) at 10uM [%]
CCOc1nc(Nc2cc(Cl)ccc2OC)nc(OCC)n1	19.7
CC1=C(C(=O)N2CCCCCC2)C2(CCC(C)CC2)OC1=O (stereo not drawn)	2.11
CCO.CCn1c(COc2ccc3c(c2)OCO3)nnc1SCC(=O)O	-0.394
Cc1ccc(CNC(=O)C2CC(=O)OC23CCCC3)c(C)c1 (stereo not drawn)	-0.109
CCC(C)c1ccccc1N1CC(C(=O)Nc2ccc(S(=O)(=O)N3CCOCC3)cc2)CC1=O (stereo not drawn)	-9.78
Cc1cc(N2CCCC2)n2nc(C)nc2n1	-11.8
C=CCc1cc(Cl)ccc1OCCCNC(C)CC.O=C(O)C(=O)O (stereo not drawn)	-55.7
COc1ccc(/C=N/NC(=O)CNc2ccc(Br)cc2)c(C(=O)O)c1OC	13.9
O=C(C1=C[C@@H](c2ccc(Br)cc2)C[C@@H](OCc2ccc(CO)cc2)O1)N1CCN(Cc2ccc3c(c2)OCO3)CC1	-9.55
COc1ccc(CCNC(=O)Cn2nnc3ccccc3c2=O)cc1	9.17
Cc1ccc2c(C(=O)CN3CCCC(C)C3)c(C)[nH]c2c1 (stereo not drawn)	-14.8
Cc1cc(NC(=O)CSc2nnc(-c3ccc(Br)o3)n2Cc2ccccc2)no1	-51.2
COC(=O)c1sc(S(=O)(=O)NCCC(=O)O)c(C(=O)OC)c1C	5.17
O=C(Nc1ccc(OC(F)F)c(Cl)c1)c1cccc(OC(F)F)c1	-61.7
Cc1coc2c(C)c3oc(=O)c(CCC(=O)N4C[C@H]5C[C@@H](C4)c4cccc(=O)n4C5)c(C)c3cc12	-50.6
CCOc1ccc(NC(=O)CN(C)C(=O)c2cc(-c3ccc(OC)cc3)nc3ccccc23)cc1OCC	-2.15
Cc1cc(OCc2cc(C(=O)N(C)C3CCOC3)no2)cc(C)c1Cl (stereo not drawn)	-73.6
COc1ccc(CCn2nnnc2C(c2ccccc2)N2CCN(C)CC2)cc1OC.Cl (stereo not drawn)	7.37
O=C(CCCSc1nc2ccccc2[nH]1)Nc1ccccc1	7.05

Compound	hERG current change (%, negative = inhibition) at 10uM [%]
O=C(NCCN1C(=O)S/C(=C\c2ccccc2F)C1=O)C1CCN(S(=O)(=O)c2cccs2)CC1	-57.2
O=C(/C=C/c1ccccc1)N/C(=C/c1ccccc1)C(=O)Nc1ccccc1O	-27.3
Cc1cc(C(=O)O)cc(Br)c1N	4.61
CCc1noc(C)c1C(=O)N1CCCC(N2CCN(c3ccc(F)cc3)CC2)C1 (stereo not drawn)	-27.2
CCOC(=O)C1(CCOc2ccccc2)CCN(Cc2ccc(C#CCCO)cc2)CC1	-53.3
Cc1ccc(C(=O)N/C(=C\c2cccs2)C(=O)N2CCCCCC2)cc1	-50.7
COc1ccc(-c2nn(CCC#N)cc2C(=O)Nc2cccc([N+](=O)[O-])c2)cc1OC	-57.9
COc1ccccc1-c1nnc(NC(=O)c2ccc(S(=O)(=O)N3CCCC3)cc2)o1	-17.3
COCCNC(=O)C(c1ccc(C)o1)N(C(=O)c1snc(C(N)=O)c1N)c1cc(C)cc(C)c1 (stereo not drawn)	-28.5
Cc1cc(C)nc(/N=C(\N)Nc2ccc(S(=O)(=O)Nc3nc(C)cc(C)n3)cc2)n1.Cl	38
COc1ccc(N2CCN(CC(=O)Nc3c(C)cc(C)cc3C)CC2)cc1	0.738
CCN(CC)c1ccc(N=Cc2c(O)n(-c3ccccc3C)c(=O)[nH]c2=O)cc1	-29.2
Cc1nc(SCC(=O)NC2CCCCC2C)c(C#N)c(C)c1C (stereo not drawn)	-7.03
COc1cc2c(cc1O)C[C@H]1c3c(cc(O)c(OC)c3-2)CCN1C	-70.1
CC(=O)NCCC(=O)Nc1cc(S(=O)(=O)N2CCOCC2)ccc1Oc1ccccc1	-8.45
COc1ccc(CCN2CC(C(=O)NCCCn3nc(C)cc3C)CCC2=O)cc1 (stereo not drawn)	-23.3
Cn1c(SCc2ccccc2Cl)nc(C(F)(F)F)cc1=O	1.65
Cc1nc(NCCc2ccc(S(N)(=O)=O)cc2)c2c3c(sc2n1)CCC3	8.64
Cc1ccc(-n2nc3c(=O)n(C(C)C(=O)NCc4ccccc4Cl)nc(C)c3c2C)cc1 (stereo not drawn)	-35.5
